Screening data deposited in PubChem by several laboratories.
TIM10 inh: growth inhibitors of isogenic TIM10 control yeast, primary screen, counter-screen for tim10-1 yeast inhibitor project, luminescence, uHTS; S. cerevisiae TIM10 strain growth, BacTiter-Glo luminescence, 24 h; inhibition, % at 10 µM; 330,000 tested, 1.4% active;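 active means inhibition of 40% or more at the single tested concentration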;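 further: wild-type TIM10 isogenic control strain grown at permissive 25 °C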
tim23-1 inh: growth inhibitors of tim23-1 mutant yeast, primary screen, luminescence, uHTS. S. cerevisiae tim23-1 growth, BacTiter-Glo luminescence, 24 h. inhibition, % at 20 µM. 330,000 tested, 1.3% active;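 active means growth inhibition of the mutant yeast at or above 50%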;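 further: temperature-sensitive mutant grown at 25 °C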
SKKanGAS inh: S. pyogenes SKKanGAS growth inhibitors in kanamycin, primary screen, streptokinase expression inhibitor project, SKKanGAS strain, BacTiter-Glo luminescence; 300,000 tested, 1.3% active; 6 h; inhibition, % at 7.5 µM;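 active means mean replicate score, as percent of positive control median, at least 50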;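 further: strain carries kanamycin resistance gene driven by streptokinase promoter and grows in 40 µg/ml kanamycin; loss of luminescence reflects streptokinase promoter inhibition or plain growth inhibition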
PfHsp90 set2: growth inhibition of PfHsp90-expressing yeast, primary screen, antimalarial PfHsp90 inhibitor project, S. cerevisiae, BacTiter-Glo luminescence, single point, set 2. BacTiter-Glo ATP, 48 h; yeast lacking PDR1 and PDR3 efflux regulators. inhibition, % at 9.4 µM. 310,000 tested, 0.32% active. AID 504621, 2011;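 active means every replicate shows inhibition above about 80%, whatever the replicate mean, limit read from the data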
NALP3 yeast inh: NALP3 inflammasome inhibitors in reconstituted yeast, primary screen, luminescence, uHTS; Yeast reconstituted NLRP3/ASC/caspase-1, beta-gal luminescence, 24 h; inhibition, % at 10 µM; 330,000 tested, 0.39% active; AID 2825, 2010;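 active means inhibition of 50% or more; inactive means inhibition below 50%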
tim10-1 inh: growth inhibitors of tim10-1 mutant yeast, primary screen, luminescence, uHTS; S. cerevisiae tim10-1 ts strain growth, BacTiter-Glo, 24 h; inhibition, % at 20 µM; 330,000 tested, 2.2% active;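 active means inhibition of at least 40%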;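 further: mutant grown at 25 °C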
tim23-1 conf: tim23-1 mutant yeast growth inhibitors, confirmation, luminescence, single concentration; shares compounds with tim23-1 inh; 4,400 tested, 83% active; AID 463218, 2010; inhibition, % at 20 µM; S. cerevisiae tim23-1 growth, BacTiter-Glo luminescence, 24 h;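 active means inhibition above about 39% in either of two replicate wells at 20 µM, limit read from the data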;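 further: temperature-sensitive tim23-1 mutant grown at 25 °C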
Hits are given with their value. Rows were chosen to be rich in hits. Some 4.6% of all compounds tested hit in one or more screens of this group.

How did N#Cc1nccnc1S(=O)(=O)c1cccs1 do in these assays?
TIM10 inh: inactive; tim23-1 inh: inactive; SKKanGAS inh: inactive; NALP3 yeast inh: inactive; tim10-1 inh: inactive

Results for COc1ccc(-c2cc(-c3ccccc3)n[nH]2)c(O)c1 ?
TIM10 inh: inactive; tim23-1 inh: 69; SKKanGAS inh: inactive; PfHsp90 set2: inactive; NALP3 yeast inh: inactive; tim10-1 inh: inactive; tim23-1 conf: 57

What do the screens show for `Cc1nc(Nc2ccc(O)cc2)c2c3c(sc2n1)CCCC3`?
TIM10 inh: inactive; tim23-1 inh: 52; SKKanGAS inh: inactive; PfHsp90 set2: inactive; NALP3 yeast inh: inactive; tim10-1 inh: inactive; tim23-1 conf: 45

Results for N#C/C(=C\c1cccnc1)c1ccc([N+](=O)[O-])cc1 ?
TIM10 inh: inactive; tim23-1 inh: 55.2; SKKanGAS inh: inactive; PfHsp90 set2: inactive; NALP3 yeast inh: inactive; tim10-1 inh: inactive; tim23-1 conf: inactive

How did COCCCNC(=O)c1ccccc1Oc1ccccc1 do in these assays?
TIM10 inh: inactive; tim23-1 inh: inactive; SKKanGAS inh: inactive; PfHsp90 set2: inactive; NALP3 yeast inh: inactive; tim10-1 inh: inactive

Results for COc1ccc(S(=O)(=O)Cc2ccc(C(=O)NC3CCCCC3)o2)cc1 ?
TIM10 inh: inactive; tim23-1 inh: inactive; SKKanGAS inh: inactive; PfHsp90 set2: inactive; NALP3 yeast inh: inactive; tim10-1 inh: inactive

What do the screens show for `O=C(NCCNC(=O)c1ccc(Br)o1)c1cccnc1`?
TIM10 inh: inactive; tim23-1 inh: inactive; SKKanGAS inh: inactive; PfHsp90 set2: inactive; NALP3 yeast inh: inactive; tim10-1 inh: inactive

What do the screens show for `Cc1ccnc(Nc2nc(-c3ccc(O)cc3O)cs2)c1`?
TIM10 inh: inactive; tim23-1 inh: 86; SKKanGAS inh: inactive; PfHsp90 set2: inactive; NALP3 yeast inh: inactive; tim10-1 inh: inactive; tim23-1 conf: 77

What do the screens show for `COc1cccc(Nc2nc3ccc(OC)cc3s2)c1`?
TIM10 inh: inactive; tim23-1 inh: 61; SKKanGAS inh: inactive; PfHsp90 set2: inactive; NALP3 yeast inh: inactive; tim10-1 inh: inactive; tim23-1 conf: 57

How did O=C1C(Cc2ccccc2)Nc2ncnc(N3CCN(c4ccccc4)CC3)c2N1Cc1ccc(Br)cc1 (stereo unspecified) do in these assays?
TIM10 inh: inactive; tim23-1 inh: inactive; PfHsp90 set2: inactive; NALP3 yeast inh: inactive; tim10-1 inh: inactive

What do the screens show for `COc1ccc2oc(C(=O)NNC(=O)c3ccc(F)cc3)c(C)c2c1`?
TIM10 inh: inactive; tim23-1 inh: inactive; SKKanGAS inh: inactive; PfHsp90 set2: inactive; NALP3 yeast inh: inactive; tim10-1 inh: inactive

How did CCc1nc2ccc(C(=O)NC3CCC(C)CC3)cc2nc1CC (stereo unspecified) do in these assays?
TIM10 inh: inactive; tim23-1 inh: inactive; SKKanGAS inh: inactive; PfHsp90 set2: inactive; NALP3 yeast inh: inactive; tim10-1 inh: inactive

What do the screens show for `O=C(Nc1oc2ccccc2c(=O)c1-c1ccc(Br)cc1)c1ccco1`?
TIM10 inh: inactive; tim23-1 inh: 52.0; SKKanGAS inh: inactive; PfHsp90 set2: inactive; NALP3 yeast inh: inactive; tim10-1 inh: inactive; tim23-1 conf: 41.1

How did CCn1cc(CN2CCC(C(=O)Nc3cccc(-c4cccc(OC)c4)c3)CC2)c(C)n1 do in these assays?
TIM10 inh: inactive; tim23-1 inh: inactive; SKKanGAS inh: inactive; PfHsp90 set2: inactive; NALP3 yeast inh: inactive; tim10-1 inh: inactive

Results for CC(C)(C)C(=O)Nc1nc(-c2ccc3c(c2)OCO3)cs1 ?
TIM10 inh: inactive; tim23-1 inh: 55; SKKanGAS inh: inactive; PfHsp90 set2: inactive; NALP3 yeast inh: inactive; tim10-1 inh: inactive; tim23-1 conf: 50

How did Oc1ccc(/C=C/c2ccc3cccc(O)c3n2)cc1Br do in these assays?
TIM10 inh: inactive; tim23-1 inh: 53; SKKanGAS inh: 89; PfHsp90 set2: 108; NALP3 yeast inh: inactive; tim10-1 inh: inactive; tim23-1 conf: 71
